Data: PubChem BioAssay
Unmarked numbers belong to inactive results. The list shows a part of the results. Calls of active or inactive are those of the source. Unless noted, no stated cut-off is given here; in the data, active means inhibition above about 42%; inactive means the rest.

What was measured:
[1] = StAR promoter reporter inhibitors, counter-screen for LRH-1 inverse agonist project, cell-based, luminescence, high throughput (AID 651611; in the data active means inhibition above about 28%); settings: StAR promoter luciferase reporter counterscreen, at 3.6 µM, stronger effect = higher value
[2] = target: Nuclear receptor subfamily 5 group A member 2 (Homo sapiens) (UniProt O00482); assay: NR5A2 activity suppression in reporter cells – cell-based, luminescence, confirmation (AID 651613); settings: cell-based LRH-1 luciferase reporter, inverse agonism; at 3.6 µM; stronger effect = higher value;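 further: HEK293T cells co-transfected with LRH-1 and StAR promoter luciferase reporter; 0% = vehicle wells and 100% = parental cells lacking receptor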
Nuclear receptor subfamily 5 group A member 2 (Homo sapiens), sequence (O00482 whole entry, looked up): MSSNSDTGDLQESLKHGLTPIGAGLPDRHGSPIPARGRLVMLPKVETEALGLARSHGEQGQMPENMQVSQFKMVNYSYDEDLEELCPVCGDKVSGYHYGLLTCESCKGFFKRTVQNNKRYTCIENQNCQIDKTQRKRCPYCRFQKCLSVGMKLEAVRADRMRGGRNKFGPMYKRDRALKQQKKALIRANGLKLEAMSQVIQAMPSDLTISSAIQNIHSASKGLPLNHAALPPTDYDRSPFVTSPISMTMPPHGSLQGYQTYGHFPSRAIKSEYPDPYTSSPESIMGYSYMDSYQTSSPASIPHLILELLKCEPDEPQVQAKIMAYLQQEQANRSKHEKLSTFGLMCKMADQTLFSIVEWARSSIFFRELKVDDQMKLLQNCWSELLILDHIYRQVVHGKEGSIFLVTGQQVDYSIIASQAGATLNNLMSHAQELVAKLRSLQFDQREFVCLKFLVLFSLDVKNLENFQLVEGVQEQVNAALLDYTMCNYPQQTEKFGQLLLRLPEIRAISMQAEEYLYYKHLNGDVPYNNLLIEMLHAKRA

[3] = target: Steroidogenic factor 1 (Homo sapiens) (UniProt Q13285); assay: inverse agonism at SF1 nuclear receptor – cell-based, luminescence, high throughput, counter-screen for LRH-1 inverse agonist project (AID 651614; in the data active means inhibition above about 44%;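 further: cells cotransfected with StAR promoter reporter and SF1 expression vector; 0% = vehicle on cells with receptor and 100% = vehicle on cells lacking receptor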); settings: cell-based SF1 luciferase reporter, at 3.6 µM, stronger effect = higher value
Steroidogenic factor 1 (Homo sapiens), sequence (Q13285 whole entry, looked up, the tested form may be a part): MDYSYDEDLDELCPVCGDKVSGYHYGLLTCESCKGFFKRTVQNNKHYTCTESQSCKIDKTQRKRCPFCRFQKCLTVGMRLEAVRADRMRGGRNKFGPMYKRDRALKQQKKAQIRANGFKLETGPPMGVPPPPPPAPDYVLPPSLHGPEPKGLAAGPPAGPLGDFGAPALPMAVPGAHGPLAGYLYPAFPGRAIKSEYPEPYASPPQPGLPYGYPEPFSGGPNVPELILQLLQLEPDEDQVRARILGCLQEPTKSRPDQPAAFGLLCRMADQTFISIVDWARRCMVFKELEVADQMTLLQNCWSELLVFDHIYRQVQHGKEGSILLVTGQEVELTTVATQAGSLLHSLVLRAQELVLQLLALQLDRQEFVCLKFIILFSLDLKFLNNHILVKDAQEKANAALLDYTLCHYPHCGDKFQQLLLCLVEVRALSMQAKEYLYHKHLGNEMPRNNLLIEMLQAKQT

[4] = compounds suppressing VP16-driven luciferase signal – cell-based, luminescence, high throughput, counter-screen for LRH-1 inverse agonist project (AID 651615; in the data active means inhibition above about 33%); settings: Gal4-VP16 luciferase reporter cells, at 3.6 µM, stronger effect = higher value
[5] = target: Photoreceptor-specific nuclear receptor (Homo sapiens) (UniProt Q9Y5X4); assay: retest of NR2E3-NCOR disrupting agonists – cell-based, luminescence, CHO-S two-hybrid, confirmation (AID 624378;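 active means average inhibition above a cutoff equal to the mean inhibition of all tested compounds plus one SD, cut at about 70% in these data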;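 further: 0% = DMSO in NR2E3 cells and 100% = DMSO in cells lacking NR2E3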); settings: CHO-S mammalian two-hybrid NR2E3-NCOR, luciferase luminescence; at 3.98 µM; stronger effect = higher value
Photoreceptor-specific nuclear receptor (Homo sapiens), sequence (Q9Y5X4 whole entry, looked up): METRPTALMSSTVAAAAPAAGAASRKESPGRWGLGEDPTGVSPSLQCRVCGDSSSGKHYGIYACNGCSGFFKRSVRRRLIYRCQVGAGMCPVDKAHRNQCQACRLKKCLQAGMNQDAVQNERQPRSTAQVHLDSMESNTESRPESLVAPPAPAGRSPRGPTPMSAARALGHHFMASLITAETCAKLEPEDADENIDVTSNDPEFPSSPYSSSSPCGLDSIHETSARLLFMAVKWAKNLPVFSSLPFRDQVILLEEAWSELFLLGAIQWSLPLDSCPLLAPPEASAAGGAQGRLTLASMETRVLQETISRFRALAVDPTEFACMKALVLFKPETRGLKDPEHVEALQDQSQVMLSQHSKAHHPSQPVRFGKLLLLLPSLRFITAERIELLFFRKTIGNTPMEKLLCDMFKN

[6] = nonselective effects on VP16 transactivation – cell-based, luminescence, CHO-S, high throughput, counter-screen for NR2E3 agonist project, confirmation (AID 624379;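 active means mean inhibition above a cutoff equal to the average over all tested compounds plus one standard deviation, cut at about 70% in these data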;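 further: 0% = DMSO with VP16-transfected cells and 100% = DMSO with cells lacking VP16; higher means less reporter light so more repression of VP16 activity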); settings: CHO-S GAL4-VP16 luciferase reporter, at 3.98 µM, stronger effect = higher value
[7] = VP16-driven transactivation reporter suppression – cell-based, luminescence, HEK293, counter-screen for COUP-TFII antagonist project (AID 687007; in the data active means inhibition above about 13%); settings: HEK293 Gal4-VP16 luciferase reporter, at 8.5 µM, stronger effect = higher value
[8] = target: COUP transcription factor 2 (Homo sapiens) (UniProt P24468); assay: retest of COUP-TFII reporter suppressors – cell-based, luciferase reporter, HEK293, triplicate, confirmation (AID 687008;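 active means mean inhibition over three repeats above a set limit taken from the earlier primary screen, cut at about 38% in these data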;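 further: 100% = cells given the luciferase reporter alone without the COUP-TF2 vector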); settings: HEK293 NGFI-A luciferase reporter, luminescence; at 8.5 µM; stronger effect = higher value
COUP transcription factor 2 (Homo sapiens), sequence (P24468 whole entry, looked up): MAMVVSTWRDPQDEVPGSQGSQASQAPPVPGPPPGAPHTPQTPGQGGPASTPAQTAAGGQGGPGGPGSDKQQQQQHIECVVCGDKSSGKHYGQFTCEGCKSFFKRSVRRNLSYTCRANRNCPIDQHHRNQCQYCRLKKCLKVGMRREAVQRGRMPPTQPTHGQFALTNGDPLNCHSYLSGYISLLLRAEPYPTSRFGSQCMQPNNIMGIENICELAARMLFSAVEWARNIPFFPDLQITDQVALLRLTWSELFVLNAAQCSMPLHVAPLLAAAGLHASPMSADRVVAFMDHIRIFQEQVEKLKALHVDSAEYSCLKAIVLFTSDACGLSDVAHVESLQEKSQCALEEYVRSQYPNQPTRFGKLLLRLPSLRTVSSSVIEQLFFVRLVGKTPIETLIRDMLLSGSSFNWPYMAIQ

SMILES	inhibition [1] [%]	inhibition [2]	inhibition [3]	inhibition [4] [%]	inhibition [5]	inhibition [6]	inhibition [7] [%]	inhibition [8]
CCc1ccccc1NC(=O)CSc1nnc([C@@H]2CCCN2C(=O)OC(C)(C)C)o1	16.4	50.5% (active)	59% (active)	-8.78	–	–	–	–
Cc1ccc(NC(=O)CN2C(=O)NC(C)(CC(C)C)C2=O)c(Br)c1 (centres undefined)	15.9	55.1% (active)	61.6% (active)	-6.87	–	–	–	–
CCCOc1ccc(Cn2cnc3ccccc32)cc1	5.08	54.6% (active)	52.4% (active)	27.3	–	–	–	–
O=C(OCC(=O)N1CCN(C(=O)COC(=O)c2ccc(O)cc2O)CC1)c1ccc(O)cc1O	14.4	61% (active)	61.2% (active)	3.8	–	–	–	–
Cn1nccc1C(=O)NC1CCCc2c1cnn2-c1ccccc1F (centres undefined)	–	–	–	–	93.7% (active)	86.2% (active)	1.97	66.8% (active)
Cc1cc(C(=O)NC2CCCc3c2cnn3-c2cccc(C)c2C)c(C)o1 (centres undefined)	–	–	–	–	72.7% (active)	69.9%	-2	26.8%
